Experimental data published in PubChem BioAssay (NCATS).
Records with an inconclusive call do not appear. Entries that show only a call come without a potency. A number with no mark means an inactive call. Calls of active or inactive are those of the source. Calls come from the whole dose curve; as a rule, active = well fitted curve in the direction sought with a large enough effect; inconclusive = small, poorly fitted or top-dose-only effect, or another doubt; inactive = no such curve, though single readings can be large; an effect the other way counts as inactive or inconclusive.

Key:
[1] = biological target: Rap guanine nucleotide exchange factor 3 (Homo sapiens) (UniProt O95398); test: Confirmatory qHTS for agonist of cAMP-regulated guanine nucleotide exchange factor 3 (EPAC1) (AID 1645881);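 note: EPAC1 catalysed release of BODIPY-GDP from Rap1B seen as fluorescence loss; nearly all actives have a fitted effect of over 75% in size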
[2] = biological target: Rap guanine nucleotide exchange factor 4 (Homo sapiens) (UniProt Q8WZA2); test: Confirmatory qHTS for agonist of cAMP-regulated guanine nucleotide exchange factor 4 (EPAC2) (AID 1645884);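 note: nucleotide exchange releases bodipy-GDP from Rap1 and this lowers its fluorescence; nearly all actives have a fitted effect of over 65% in size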
[3] = biological target: Rap guanine nucleotide exchange factor 4 (Homo sapiens) (UniProt Q8WZA2); test: Confirmatory qHTS for antagonist of cAMP-regulated guanine nucleotide exchange factor 4 (EPAC2) (AID 1645885); note: nearly all actives have a fitted effect of over 25% in size; note: potency is the fitted concentration of half-maximal effect
[4] = biological target: Rap guanine nucleotide exchange factor 3 (Homo sapiens) (UniProt O95398); test: Counterscreen qHTS for antagonist of cAMP-regulated guanine nucleotide exchange factor 3 (EPAC1) (AID 1645888);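 note: fluorescence loss as bound BODIPY-GDP is released from Rap1B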
How it was run: (§1)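 Measured: fluorescence of BODIPY-GDP bound to Rap1B, which falls as exchange proceeds. Conditions include 50 uM competing GDP, 5 and 30 min reads, and a later cAMP challenge for antagonist detection.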

[5] = biological target: Rap guanine nucleotide exchange factor 3 (Homo sapiens) (UniProt O95398); test: Counterscreen qHTS for agonist of cAMP-regulated guanine nucleotide exchange factor 3 (EPAC1) (AID 1645889); note: nearly all actives have a fitted effect of over 40% in size
How it was run: as §1

Rap guanine nucleotide exchange factor 3 (Homo sapiens), sequence (O95398 whole entry, looked up): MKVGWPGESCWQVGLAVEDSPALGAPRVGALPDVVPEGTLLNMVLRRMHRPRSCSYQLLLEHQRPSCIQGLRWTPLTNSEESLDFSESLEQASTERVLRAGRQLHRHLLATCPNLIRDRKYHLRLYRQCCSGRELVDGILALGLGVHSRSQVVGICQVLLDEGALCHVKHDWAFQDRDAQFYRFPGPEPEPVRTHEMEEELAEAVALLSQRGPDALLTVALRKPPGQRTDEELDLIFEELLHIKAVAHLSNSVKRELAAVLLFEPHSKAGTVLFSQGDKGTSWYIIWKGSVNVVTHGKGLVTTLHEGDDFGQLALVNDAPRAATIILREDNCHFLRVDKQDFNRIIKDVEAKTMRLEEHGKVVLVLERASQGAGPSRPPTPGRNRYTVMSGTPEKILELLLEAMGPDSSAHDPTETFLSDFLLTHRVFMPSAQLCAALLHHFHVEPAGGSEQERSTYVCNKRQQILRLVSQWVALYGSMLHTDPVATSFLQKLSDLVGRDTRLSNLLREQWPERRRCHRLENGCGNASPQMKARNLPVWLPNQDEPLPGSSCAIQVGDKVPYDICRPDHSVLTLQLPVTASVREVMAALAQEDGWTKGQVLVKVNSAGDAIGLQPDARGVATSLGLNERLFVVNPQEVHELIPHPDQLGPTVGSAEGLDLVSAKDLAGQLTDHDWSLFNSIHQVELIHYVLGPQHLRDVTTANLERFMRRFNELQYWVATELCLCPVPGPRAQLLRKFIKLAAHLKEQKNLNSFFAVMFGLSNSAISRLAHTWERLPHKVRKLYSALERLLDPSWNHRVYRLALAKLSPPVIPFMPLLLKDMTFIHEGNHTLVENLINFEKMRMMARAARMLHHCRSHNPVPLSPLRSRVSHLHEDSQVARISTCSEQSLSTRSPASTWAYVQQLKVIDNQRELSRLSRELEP
Rap guanine nucleotide exchange factor 4 (Homo sapiens), sequence (Q8WZA2 whole entry, looked up): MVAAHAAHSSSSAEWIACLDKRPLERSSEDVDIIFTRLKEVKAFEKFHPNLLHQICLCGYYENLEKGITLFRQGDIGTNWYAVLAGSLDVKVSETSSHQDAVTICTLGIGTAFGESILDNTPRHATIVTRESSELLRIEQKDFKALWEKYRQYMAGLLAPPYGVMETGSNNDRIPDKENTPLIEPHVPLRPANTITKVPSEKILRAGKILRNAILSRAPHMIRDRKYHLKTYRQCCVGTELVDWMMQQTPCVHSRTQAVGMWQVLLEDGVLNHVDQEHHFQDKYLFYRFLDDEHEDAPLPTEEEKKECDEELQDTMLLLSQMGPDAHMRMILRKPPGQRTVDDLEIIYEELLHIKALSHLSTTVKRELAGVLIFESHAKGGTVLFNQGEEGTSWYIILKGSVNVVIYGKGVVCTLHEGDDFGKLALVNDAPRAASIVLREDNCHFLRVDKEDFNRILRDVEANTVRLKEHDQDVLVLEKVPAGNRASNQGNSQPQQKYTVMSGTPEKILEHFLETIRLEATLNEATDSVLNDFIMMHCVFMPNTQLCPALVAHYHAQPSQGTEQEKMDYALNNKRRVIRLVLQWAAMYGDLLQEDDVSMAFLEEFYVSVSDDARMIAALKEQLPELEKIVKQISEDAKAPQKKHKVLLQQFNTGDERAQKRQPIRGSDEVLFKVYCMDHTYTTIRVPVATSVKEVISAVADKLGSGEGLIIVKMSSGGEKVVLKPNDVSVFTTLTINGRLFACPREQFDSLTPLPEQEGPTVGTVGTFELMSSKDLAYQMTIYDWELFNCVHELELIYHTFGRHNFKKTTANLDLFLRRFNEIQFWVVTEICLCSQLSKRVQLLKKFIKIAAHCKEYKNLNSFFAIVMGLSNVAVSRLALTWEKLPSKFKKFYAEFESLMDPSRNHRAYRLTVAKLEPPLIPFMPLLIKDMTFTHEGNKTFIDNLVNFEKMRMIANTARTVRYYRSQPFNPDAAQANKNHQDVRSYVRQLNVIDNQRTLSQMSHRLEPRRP

| SMILES | Potency [1] | Potency [2] | Potency [3] | Potency [4] | Potency [5] | activation [2] | activity change, negative = inhibition [4] | activation [5] | outcome [3] |
| --- | --- | --- | --- | --- | --- | --- | --- | --- | --- |
| C=CCn1cc(C(=O)N2CCc3ccccc3C2)c(=O)c2cc(S(=O)(=O)N(CC)CC)ccc21 | inactive | inactive | inactive | inactive | inactive |  |  |  |  |
| O=C(O)CCn1cc(/C=C\C(=O)c2ccc(Cl)cc2)c(-c2cccc(Br)c2)n1 | inactive |  | inactive |  |  | 4.02% [at 17.1 µM, percent relative to cAMP agonist control] | 0.257% [at 30.8 µM] | 15.3% [at 30.8 µM] |  |
| Cc1ccc(-c2ccc(CN3C(CC(C)C)C(=O)N(Cc4cn(CCC5OCCO5)nn4)CCS3(=O)=O)cc2)cc1 (stereo not given) | inactive | inactive | inactive | inactive | inactive |  |  |  |  |
| COc1ccc(-c2csc(C(C)(O)c3ccccc3)n2)cc1 (stereo not given) | inactive |  | inactive |  |  | 5.7% [at 17.1 µM, percent relative to cAMP agonist control] | 8.72% [at 30.8 µM] | 23.4% [at 30.8 µM] |  |
| Cc1ccn2cc(-c3cccc(NC(=O)c4cccs4)c3)nc2c1 | inactive | inactive | inactive | inactive | inactive |  |  |  |  |
| COc1ccc(OCC(=O)NCc2ccc3c(c2)CCN3C(=O)c2cccc(C)c2)cc1 | inactive | inactive | inactive | inactive | inactive |  |  |  |  |
| O=C(O)c1ccc(N/N=C/c2cn(Cc3ccccc3F)c3ccccc23)cc1 | inactive | inactive | inactive | inactive | inactive |  |  |  |  |
| NS(=O)(=O)c1ccc(Nc2nc(-c3cccc([N+](=O)[O-])c3)cs2)cc1 | inactive |  | inactive |  |  | 3.15% [at 17.1 µM, percent relative to cAMP agonist control] | -4.36% [at 30.8 µM] | 15.6% [at 30.8 µM] |  |
| O=[N+]([O-])c1cc(CN2CCN(c3cccc(C(F)(F)F)c3)CC2)c2cccnc2c1O | inactive | inactive | inactive | inactive | inactive |  |  |  |  |
| O=C(O)C(Cc1ccccc1)N1C(=O)/C(=C/c2cccs2)SC1=S (stereo not given) | inactive | inactive | 75.7 µM (active) | inactive | inactive |  |  |  |  |
| CCOc1ccc(S(=O)(=O)Nc2cc(NS(=O)(=O)c3ccc(OCC)cc3)cc(C(=O)O)c2)cc1 | inactive | inactive | inactive | inactive | inactive |  |  |  |  |
| Clc1ccc(Cn2c(/C=C/c3ccco3)nc3ccccc32)cc1 | inactive | inactive | inactive | inactive | inactive |  |  |  |  |
| COc1ccc(C(C#N)N2CCC(c3ccccc3)=N2)cc1 (stereo not given) | inactive | inactive | 7.57 µM (active) | inactive | inactive |  |  |  |  |
| CCOC(=O)C1Nc2ccc(C(F)(F)F)cc2C2C=CCC12 (stereo not given) | inactive |  | inactive |  |  | 1.4% [at 17.1 µM, percent relative to cAMP agonist control] | -11.7% [at 30.8 µM] | 11.6% [at 30.8 µM] |  |
| CN(CC(=O)Nc1cccc(F)c1)C(=O)c1cccc(-n2cccc2)c1 | inactive |  | inactive |  |  | 6.22% [at 17.1 µM, percent relative to cAMP agonist control] | -8.31% [at 30.8 µM] | 14.1% [at 30.8 µM] |  |
| NNc1cccc(C=Cc2ccccc2)cc1=O | inactive |  | inactive |  |  | 0.393% [at 17.1 µM, percent relative to cAMP agonist control] | -9.39% [at 30.8 µM] | 27.5% [at 30.8 µM] |  |
| O=Nc1c(O)c2ccccc2c2ccccc12 | inactive |  | inactive |  |  | 0.886% [at 17.1 µM, percent relative to cAMP agonist control] | -4.76% [at 30.8 µM] | 24.1% [at 30.8 µM] |  |
| COC(=O)c1ccc2nc(-c3ccc(OC)c(OC)c3)c(Cc3ccccc3)n2c1 | inactive | inactive | inactive | inactive | inactive |  |  |  |  |
| CCOC(=O)C(NS(=O)(=O)c1ccc(C)cc1)(C(F)(F)F)P(=O)(OCC(C)C)OCC(C)C (stereo not given) | inactive | inactive | inactive | inactive | inactive |  |  |  |  |
| Cc1ccc(S(=O)(=O)Nc2ccc(S(=O)(=O)Nc3nccs3)cc2)cc1C | inactive | inactive | inactive | inactive | inactive |  |  |  |  |
| CCOC(=O)C1=C(C)N=c2s/c(=C/c3cccc([N+](=O)[O-])c3O)c(=O)n2C1c1ccccc1 (stereo not given) | inactive | inactive | inactive | inactive | inactive |  |  |  |  |

| SMILES | Potency [1] | Potency [2] | Potency [3] | Potency [4] | Potency [5] | activation [2] | activity change, negative = inhibition [4] | activation [5] | outcome [3] |
| --- | --- | --- | --- | --- | --- | --- | --- | --- | --- |
| N#Cc1c(SCC(=O)Nc2cccc(C(F)(F)F)c2)sc2c(O)cc(=O)[nH]c12 | inactive |  | inactive |  |  | 0% [at 17.1 µM, percent relative to cAMP agonist control] | -10.8% [at 30.8 µM] | 17.2% [at 30.8 µM] |  |
| CCN(CC)c1ccc(/C=C2/C(=O)c3ccc(C(=O)O)cc3C2=O)cc1 | inactive |  | inactive |  |  | 4.11% [at 17.1 µM, percent relative to cAMP agonist control] | 8.07% [at 30.8 µM] | 9.24% [at 30.8 µM] |  |
| CN(c1ccccc1)c1ccc(/C=C(\CCC(=O)O)c2nc3ccccc3s2)cc1[N+](=O)[O-] | inactive | inactive | inactive | inactive | inactive |  |  |  |  |
| CCOC(=O)COc1ccc(/C=C(\C#N)c2nc3ccc(C)cc3[nH]2)cc1OC | inactive | inactive | inactive | inactive | inactive |  |  |  |  |
| Cc1[nH]c2ccc(C(=O)OC(C)C(=O)N(C)c3ccccc3)cc2c1C (stereo not given) | inactive | inactive | inactive | inactive | inactive |  |  |  |  |
| Cc1cccc2sc(N(CCCN(C)C)C(=O)CCS(=O)(=O)c3ccccc3)nc12 | inactive | inactive | inactive | inactive | inactive |  |  |  |  |
| C/C=C/c1cc(OC)c2c(c1)[C@H](C)[C@@H](c1ccc(O)c(OC)c1)O2 | inactive | inactive | inactive | inactive | inactive |  |  |  |  |
| CCCCOc1c(Br)cc(/C=N/O)cc1OCC | inactive |  | inactive |  |  | 6.54% [at 17.1 µM, percent relative to cAMP agonist control] | -12% [at 30.8 µM] | 5.43% [at 30.8 µM] |  |
| O=C(CCC(=O)N1CCSc2ccccc21)NCc1cccc(Br)c1 | inactive |  | inactive |  |  | 9.98% [at 17.1 µM, percent relative to cAMP agonist control] | 0.997% [at 30.8 µM] | 10% [at 30.8 µM] |  |
| CC(=O)Nc1ccc(S(=O)(=O)/N=C2/NC(=O)/C(=C\c3ccco3)S2)cc1 | inactive | inactive | 84.9 µM (active) | inactive | inactive |  |  |  |  |
| COc1ccc(Nc2nnc(-c3ccc(O)cc3)c3ccccc23)cc1 | inactive |  | inactive |  |  | 5.03% [at 17.1 µM, percent relative to cAMP agonist control] | -17.5% [at 30.8 µM] | 26.4% [at 30.8 µM] |  |
| Cc1cccc(C)c1-n1cccc1/C=C1\SC(=S)N(c2cccc(C(=O)O)c2)C1=O | inactive | inactive | inactive | inactive | inactive |  |  |  |  |
| COc1ccc(/C=C2\Sc3ccc(C(=O)N4CCN(Cc5ccccc5)CC4)cc3N(C)C2=O)cc1OC | inactive | inactive | inactive | inactive | inactive |  |  |  |  |
| Cc1ccc(S(=O)(=O)N/N=C/c2cc(Br)ccc2O)cc1 | inactive | inactive | inactive | inactive | inactive |  |  |  |  |
| COc1cc(/C=N/NC(=O)c2ccccc2O)ccc1OCC(=O)Nc1ccccc1 | inactive |  | inactive |  |  | -7.34% [at 17.1 µM, percent relative to cAMP agonist control] | 0.781% [at 30.8 µM] | 13.4% [at 30.8 µM] |  |
| Cc1ccc(C)c(CSC2=NC(C)(C)Nc3ccccc32)c1 | inactive | inactive |  | inactive | inactive |  |  |  | inactive [at 12.7 µM] |
| O=[N+]([O-])CC(c1ccccc1)c1c[nH]c2ccccc12 (stereo not given) | inactive | inactive | 21.3 µM (active) | inactive | inactive |  |  |  |  |
| COc1ccc(-c2[nH]c(-c3ccc(F)cc3)nc2SCC(=O)Nc2ccc(OC)c(OC)c2)cc1 | inactive | inactive | inactive | inactive | inactive |  |  |  |  |
| O=C(O)C(Cc1c[nH]c2ccccc12)NS(=O)(=O)c1cccc(Cl)c1Cl (stereo not given) | inactive | inactive | inactive | inactive | inactive |  |  |  |  |
| C=CCN1C(=O)/C(=C/c2ccc(OCC(=O)O)cc2)S/C1=N/c1nccs1 | inactive |  | inactive |  |  | 0% [at 17.1 µM, percent relative to cAMP agonist control] | -1.64% [at 30.8 µM] | 14.3% [at 30.8 µM] |  |
